D1 agonist: Allosteric Agonists of the Human D1 Dopamine Receptor: qHTS; D(1A) dopamine receptor (Homo sapiens), P21728; HEK293 T-REx D1 cells, calcium flux, agonist mode; activation, % at 2 µM; 360,000 compounds, 1% hits; AID 504660, 2011; in the data active = activation above about 30%; also: 0% is about no effect
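Agonism was scored from calcium flux recorded over 180 s (1 read/s) after pintool compound addition, following a 10-cycle baseline. Cells were inducible force-coupled HEK293 TREx D1, plated overnight at 30 C and loaded with no-wash calcium dye.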
D3 antag: qHTS of D3 Dopamine Receptor Antagonist: qHTS. D3R cells, DiscoveRx beta-arrestin luminescence, antagonist mode; stronger effect = lower value. 360,000 compounds, 2.5% hits. D(3) dopamine receptor (Homo sapiens), P35462. max response, negative = inhibition, %; in the data active = max response below about -50%; inconclusive = no clear call, values can overlap the other calls; also: % is scaled to controls: 0 for no effect and ±100 for the full control effect
Target sequence (P35462 whole entry, looked up): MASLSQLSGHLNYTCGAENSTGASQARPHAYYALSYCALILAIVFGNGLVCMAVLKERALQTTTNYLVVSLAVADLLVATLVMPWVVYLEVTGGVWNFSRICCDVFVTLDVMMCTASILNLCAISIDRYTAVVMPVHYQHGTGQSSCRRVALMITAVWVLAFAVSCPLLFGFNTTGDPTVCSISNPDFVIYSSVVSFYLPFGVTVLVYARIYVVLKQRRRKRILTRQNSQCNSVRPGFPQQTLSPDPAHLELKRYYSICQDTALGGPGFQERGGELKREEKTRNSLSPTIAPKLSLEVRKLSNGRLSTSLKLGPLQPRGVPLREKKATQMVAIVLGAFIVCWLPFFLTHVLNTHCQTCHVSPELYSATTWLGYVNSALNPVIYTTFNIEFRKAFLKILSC
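Cells plated overnight at 1500 cells/well, then exposed to library compounds with dopamine controls for 90 minutes at 37 degrees C. DiscoveRx reagent added for 30–60 minutes at room temperature; luminescence read, quantitative HTS format.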
D1 potentiator: Potentiators of Human D1 Dopamine Receptor: qHTS | HEK293 TREx D1 cells, calcium flux, dopamine EC20 potentiation | D(1A) dopamine receptor (Homo sapiens), P21728 | potentiation, % at 10 µM | AID 504651, 2011 | 360,000 compounds, 0.036% hits; in the data active = potentiation above about 30%; also: 0% is about no effect
D1 antagonist: Antagonist of Human D 1 Dopamine Receptor: qHTS; D(1A) dopamine receptor (Homo sapiens), P21728; HEK293 TREx D1 cells, calcium flux, dopamine EC80; stronger effect = lower value; activity change, negative = inhibition, % at 10 µM; 360,000 compounds, 3.2% hits; AID 504652, 2011; in the data active = activity change below about -30%; also: % is scaled to controls: 0 for no effect and ±100 for the full control effect
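Calcium flux readout: force-coupled, inducible Hek293 Trex D1 line, cells induced overnight at 30 C with tetracycline, dye-loaded 30–90 min at RT. Antagonism scored against EC80 dopamine challenge given 180 s after compound.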
DRD3 agonist: qHTS of D3 Dopamine Receptor Agonist: qHTS. D(3) dopamine receptor (Homo sapiens), P35462. D3R DiscoveRx beta-arrestin cells, luminescence, 90 min. max activation, %. 410,000 compounds, 0.58% hits; in the data active = max activation above about 30%; also: 0% is about no effect
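Cells at 1500/well, incubated overnight, then treated with pinned compounds (dopamine as control) for 90 min at 37 degrees C. DiscoveRx reagent added for 30 - 60 minutes at room temperature; luminescence read.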
Starred values were filed as active, the others as inactive. This is a sample that favours compounds with a hit; in the whole collection about 6% have one here.

`COc1ccc(NC(=O)Cn2c(C)cc3ccccc3c2=O)c(OC)c1` gave D1 agonist 1, D1 potentiator 2, D1 antagonist 0 and DRD3 agonist 3.
Screening Cc1cccc(-n2nnc(-c3nc(-c4cccs4)no3)c2N)c1 returned D1 agonist 7, D1 potentiator -4, D1 antagonist 2 and DRD3 agonist -3.
Screening COc1ccc2sc(-c3ccc(N(C)C)cc3)c(C#Cc3cncn3C)c2c1 returned D3 antag 234 and DRD3 agonist 83*.
Screening CN=c1scc(C)n1/N=C/c1ccc(O)cc1 returned D1 agonist 3, D3 antag 14, D1 potentiator -3, D1 antagonist -2 and DRD3 agonist 5.
`Cc1ccc(Cn2c(=O)c3ccccc3n3c(CCC(=O)NCCN4CCOCC4)nnc23)cc1` gave D1 agonist 4, D3 antag -17, D1 potentiator -5, D1 antagonist 14 and DRD3 agonist -6.
For O=C(NN=C1CCCC1)NC1CCCCC1 the results were D1 agonist 3, D3 antag inconclusive, D1 potentiator 1, D1 antagonist 7 and DRD3 agonist 0.
Screening Cc1cc(Cl)ccc1NC(=O)CN1C(=O)COc2ccc(S(=O)(=O)N3CCC(C)CC3)cc21 returned D1 agonist 2, D1 potentiator -1, D1 antagonist 9 and DRD3 agonist -12.
For COc1ccc(-c2[nH][nH]c(=O)c2NC(=O)c2ccc(C)cc2)cc1 the results were D3 antag -85* and DRD3 agonist -11.
For CCOc1ccc(/C=C/c2nc(C#N)c(NCc3ccc(OC)cc3)o2)cc1 the results were D1 agonist 10, D1 potentiator 0, D1 antagonist 6 and DRD3 agonist 7.
For Cc1oncc1C(=O)Nc1ccc(C(F)(F)F)cc1 the results were D1 agonist 5, D3 antag 4, D1 potentiator -5, D1 antagonist -67* and DRD3 agonist 18.
CCc1ccc2nc(N(Cc3cccnc3)C(C)=O)sc2c1 was read as D1 agonist -2, D1 potentiator -3 and DRD3 agonist -10.
For CCOC(=O)C(C(=O)OCC)c1cc(Br)c2noc3c2c1C(=O)c1ccccc1-3 the results were D1 agonist -1, D3 antag -102*, D1 potentiator 18, D1 antagonist 1 and DRD3 agonist -19.
For CC(=O)N1N=C(c2cccc([N+](=O)[O-])c2)OC1(C)c1cccs1 (centres undefined) the results were D1 agonist 4, D3 antag 10, D1 potentiator -8, D1 antagonist 1 and DRD3 agonist -5.
Screening Brc1ccc(C2Nc3cccc4cccc(c34)N2)cc1 returned D3 antag -63* and DRD3 agonist -12.
For Cc1ccc([N+](=O)[O-])cc1NC(=O)Nc1cccc(F)c1 the results were D1 agonist 25, D3 antag -7, D1 potentiator -6, D1 antagonist -51* and DRD3 agonist -2.
CCN(C(=O)CSc1nc2ccccc2n1Cc1ccc(C(=O)OC)cc1)c1ccccc1 was read as D1 agonist 8, D1 potentiator 0, D1 antagonist -1 and DRD3 agonist -18.
`O=C(NCc1ccccn1)c1ccc2c(=O)n(CCc3ccccc3)c(=O)[nH]c2c1` gave D1 agonist 9, D3 antag 32, D1 potentiator -10, D1 antagonist -54* and DRD3 agonist -2.
CCOC(=O)c1c(C)[nH]c(C)c1S(=O)(=O)NCC1CCN(Cc2ccc(C)cc2)CC1 was read as D1 agonist 0, D3 antag -54*, D1 potentiator 0, D1 antagonist 3 and DRD3 agonist -15.
For CCCCN(CC)CCCNC(=O)Nc1sc2nc3n(c(=O)c2c1C)CCC(C)CC3 (centres undefined) the results were D1 agonist -1, D1 potentiator -3, D1 antagonist -9 and DRD3 agonist -31.
Screening CCCCCCOC(=O)C(C#N)c1nc2ccccc2nc1N1CCOCC1 (centres undefined) returned D1 agonist 5, D3 antag 6, D1 potentiator 3, D1 antagonist 0 and DRD3 agonist 1.
For CCc1nc2ccc(C(=O)N(CC)CCN(C)C)cn2c1N(C)Cc1cccs1 the results were D3 antag -18 and DRD3 agonist -15.
CCOC(=O)/C(=C/C1=CC(=C/N(C)C)/C(=O)O1)C(C)=O was read as D1 agonist 25, D3 antag -7, D1 potentiator 2, D1 antagonist 1 and DRD3 agonist 30*.
For O=C(NCN1CCN(c2ccccn2)CC1)c1cnccn1 the results were D1 agonist 8, D3 antag 0, D1 potentiator 1, D1 antagonist 24 and DRD3 agonist -1.
For O=C1COc2ccc(-c3cc(-c4ccccc4)c4c(n3)-c3cc(Cl)ccc3OC4)cc2N1 the results were D1 agonist -1, D1 potentiator 3, D1 antagonist 10 and DRD3 agonist -7.
`CCCOc1ccccc1C1CC(=O)NC2=C1C(=O)CCC2` (centres undefined) gave D1 agonist 14, D3 antag -9, D1 potentiator -4, D1 antagonist 5 and DRD3 agonist 0.
Screening Cc1cccc(N(C)S(=O)(=O)c2ccc(-c3cnc(C4CC4)o3)cc2)c1 returned D1 agonist 9, D3 antag -23, D1 potentiator -10, D1 antagonist -38* and DRD3 agonist -3.
`O=C1/C(=C\c2ccc(O)cc2)SC(=S)N1/N=C/c1ccc(O)cc1` gave D1 agonist 111*, D3 antag 24, D1 potentiator 4, D1 antagonist -23 and DRD3 agonist 0.
`CCc1nc2sc3c(c2c(=O)n1CCO)CCC3` gave D1 agonist 0, D3 antag -3, D1 potentiator 0, D1 antagonist -44* and DRD3 agonist 7.
Cc1ccccc1-c1nc(CN2CCC(C(=O)NCCC3=CCCCC3)CC2)c(C)o1 was read as D1 agonist 31*, D3 antag inconclusive, D1 potentiator -5, D1 antagonist -28 and DRD3 agonist 0.
`CCOc1ccc(-c2[nH]nc3c2C(c2cccnc2)C(C#N)=C(N)O3)cc1` (centres undefined) gave D1 agonist 0, D3 antag -51*, D1 potentiator -2, D1 antagonist -12 and DRD3 agonist -1.
Screening CN(C)c1ccc(NC(=O)Nc2ccc3c(c2)c(=O)n(C)n3-c2ccccc2)cc1 returned D3 antag 0 and DRD3 agonist -5.
